The list is not random: actives were taken first. Their share in the collection is about 9.2%.
OTUD3 inh – inhibitors of human OTUD3 deubiquitinase; inhibition, % at 25 µM; 47,000 compounds, 0.7% hits; purified OTUD3, Ub-rhodamine fluorescence, 2 h; OTU domain-containing protein 3 (Homo sapiens), Q5T2D3
Target sequence (Q5T2D3 whole entry, looked up, the tested form may be a part): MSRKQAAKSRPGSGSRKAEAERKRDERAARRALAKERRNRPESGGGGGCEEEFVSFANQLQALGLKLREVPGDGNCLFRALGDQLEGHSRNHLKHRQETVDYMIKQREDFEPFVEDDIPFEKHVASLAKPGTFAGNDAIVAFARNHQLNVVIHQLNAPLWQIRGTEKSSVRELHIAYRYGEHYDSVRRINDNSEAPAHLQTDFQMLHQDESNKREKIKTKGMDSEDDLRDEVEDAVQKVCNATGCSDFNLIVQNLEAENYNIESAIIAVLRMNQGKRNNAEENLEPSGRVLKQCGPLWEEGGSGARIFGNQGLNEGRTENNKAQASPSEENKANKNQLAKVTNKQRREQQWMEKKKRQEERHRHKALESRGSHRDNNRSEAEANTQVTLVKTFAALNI
USP17 block – inhibitors of human USP17 deubiquitinase | Ubiquitin carboxyl-terminal hydrolase 17-like protein 5 (Homo sapiens), A8MUK1 | purified USP17, Ub-rhodamine cleavage fluorescence, 3 h | inhibition, % at 50 µM | 47,000 compounds, 6.5% hits
USP8 inh – inhibitors of human USP8 deubiquitinase | AID 1645853, 2021 | purified USP8, Ub-rhodamine cleavage fluorescence, 30 min | 47,000 compounds, 4.2% hits | inhibition, % at 20 µM | Ubiquitin carboxyl-terminal hydrolase 8 (Homo sapiens), P40818
USP10 block – inhibitors of human USP10 deubiquitinase; Ubiquitin carboxyl-terminal hydrolase 10 (Homo sapiens), Q14694; AID 1645856, 2021; 47,000 compounds, 1.1% hits; inhibition, % at 20 µM; purified USP10, Ub-rhodamine fluorescence, 60 min
USP7 block – inhibitors of human USP7 deubiquitinase; purified USP7, Ub-rhodamine cleavage fluorescence; inhibition, % at 20 µM; 47,000 compounds, 0.3% hits
UCHL1 block – inhibitors of human UCHL1 deubiquitinase. Ubiquitin carboxyl-terminal hydrolase isozyme L1 (Homo sapiens), P09936. purified UCHL1, Ub-rhodamine cleavage fluorescence. inhibition, % at 20 µM. 47,000 compounds, 0.2% hits
The depositor's hits bear a star; / = no result shown. Rule as the data show it: active = inhibition above about 30%; inactive = the rest.

SMILES	OTUD3 inh	USP17 block	USP8 inh	USP10 block	USP7 block	UCHL1 block
O=C(c1ccc(F)cc1F)N1CCN(Cc2nc(-c3ccc(Cl)cc3)no2)CC1	-2	-8	-6	-3	-1	-1
O=C(Nc1cccc(N2CCn3c(nc4ccccc43)C2)c1)c1cccc(Br)c1	3	30*	-16	-2	-3	-4
Cc1ccc(NC(=O)N2CCC3(CC2)C(=O)Nc2ccccc23)cc1	3	5	-17	4	1	3
COc1ccc(NS(=O)(=O)c2cccc(NC(=O)CC(=O)c3ccc([N+](=O)[O-])cc3)c2)cc1	0	76*	12	46*	15	4
CC(=O)Nc1ccc(S(=O)(=O)Nc2cncc(C(=O)NCc3ccc4c(c3)OCO4)c2)cc1	7	/	6	-2	7	3
COc1ccc(Cl)cc1C(=O)NNC(=O)c1cc(-c2ccccc2)n[nH]1	2	11	85*	40*	15	0
Cc1occc1C(=O)N1CCc2sccc2C1C (configuration not stated)	10	6	19	1	-29	1
N#Cc1cccc(NC(=O)N2CCC(c3nc4c(nnn4Cc4ccc(F)cc4)c(=O)[nH]3)CC2)c1	9	28	0	9	-6	1
COc1ccc(CCNC(=O)COc2cc(C)c3ccc(OC)cc3n2)cc1	-7	46*	-16	-2	-2	-2
COc1ccc(CN2CC[C@@H]3[C@H]2C(=O)NC[C@H](CCC(=O)NCc2cccnc2)N3C)cc1	25	-30	63*	2	-22	18
Cc1c(C(=O)O)c(O)cc2c1C(=O)c1c(O)cccc1C2=O	6	10	-297	-3	-136	-144
COc1ccc(-n2c(=O)c3ccc(C(=O)NCCc4ccccc4)cc3n(CC(=O)Nc3ccc(C)cc3C)c2=O)cc1	-3	8	2	8	4	0
Cc1nc(Sc2ccc3ccccc3c2)c2oc3ccccc3c2n1	12	42*	11	10	11	4
O=C1Nc2ccccc2C2(CCN(C(=O)c3ccc(Cl)cc3)CC2)O1	5	10	17	3	-1	0
CC1CCCCN1S(=O)(=O)c1ccc(C(=O)Nc2ccc(S(N)(=O)=O)cc2)cc1 (configuration not stated)	18	56*	29	19	-64	3
Cc1[nH]nc(NC(=O)C2COc3ccccc3O2)c1-c1ccccc1 (configuration not stated)	37*	39*	47*	26	-141	32*
OCC1CSC(c2ccccc2O)=N1 (configuration not stated)	8	30*	1	4	5	5
Cc1ccccc1-c1nc2c3c(C)c(C)n(-c4cccnc4)c3ncn2n1	6	3	10	1	1	3
O=C(c1ccccc1)c1c(-c2ccccc2)oc2ccc(NS(=O)(=O)c3ccc(Cl)cc3)cc12	10	10	23	33*	16	10
CCCCc1nc(SCC(=O)Nc2ccc(Br)cc2)c2c3c(sc2n1)COC(C)(C)C3	14	22	28	3	8	4
Nc1nnc(-c2cc(-c3ccc4c(c3)OCO4)on2)o1	-11	2	54*	17	8	1
CS(=O)(=O)N1CCC2(CC1)CN(Cc1ccccn1)C(=O)CO2	8	-6	-70	1	4	2
O=C(Nc1ncc2c(n1)CC(c1ccco1)CC2=O)c1ccco1 (configuration not stated)	-1	-18	-5	-3	-14	-2
CCn1cc(C(=O)NCc2ccc(F)cc2F)c(=O)c2ccc(C)nc21	26	41*	24	-4	1	0
COc1ccc(/C=C/C(=O)Nc2nc3n(n2)C(c2ccccc2)CC(=O)N3)cc1OC (configuration not stated)	12	26	79*	3	11	6
SMILES	OTUD3 inh	USP17 block	USP8 inh	USP10 block	USP7 block	UCHL1 block
Cc1cccc(N2CCN(C(=O)C3CCN(S(=O)(=O)c4cccc5nonc45)CC3)CC2C)c1 (configuration not stated)	-11	-10	-3	0	1	0
C[C@]12C(=O)N(Cc3ccco3)CC(=O)N1CC(c1ccc(Cl)cc1)c1c2[nH]c2ccccc12 (some centres not stated)	-2	31*	-14	0	-120	13
CCCN(C)C(=O)c1snc2c(=O)n(Cc3ccccc3)c(=O)[nH]c12	13	11	9	0	-39	-1
NC(=O)c1cccc(NC(=O)c2cc(Cl)c3c(c2)OCO3)c1	-9	-12	-1	-3	-6	-4
CC(C)n1c(=O)n(CC(=O)c2ccccc2)c2c(C(N)=O)nc(-c3ccco3)nc21	-23	0	-119	-4	3	0
Cc1ccc(C(=O)Nc2nc3n(n2)C(c2ccccc2)CC(=O)N3)cc1 (configuration not stated)	1	71*	15	8	7	6
c1ccc2c(c1)c(NCc1ccc3c(c1)OCO3)nn1cnnc21	3	41*	4	-2	2	3
COc1ccc(CC(C#N)(C(=O)NC2CCCCC2)c2nc3ccccc3[nH]2)cc1 (configuration not stated)	-10	0	70*	-5	-12	-2
Cc1nc(SCC(=O)Nc2ccc3c(c2)OCO3)c2oc3ccccc3c2n1	1	7	20	-4	1	1
O=C(COC(=O)c1cc2ccccc2cc1O)Nc1ccc(N2CCOCC2)cc1	1	8	18	15	2	-1
O=C1NC2(CCN(C(=O)c3ccc(Cl)cc3)CC2)N=C1c1ccc(Cl)cc1	2	-2	-2	1	-28	1
Cc1nccc(C(=O)N2CCCC(c3ncc(Cc4ccccc4Cl)o3)C2)n1 (configuration not stated)	9	15	15	-3	0	-1
Cc1ccc(C)c(Cn2cnc3c(nnn3-c3cccc(F)c3)c2=O)c1	-13	/	54*	16	25	3
Cc1cc(-c2nnc(SCC(=O)N3CCCc4ccccc43)o2)no1	-21	41*	16	0	4	3
Cc1cc(C(Nc2ccccn2)c2ccc(Cl)cc2)c(NC(=O)c2ccco2)s1 (configuration not stated)	-4	/	35*	-4	6	1
Cc1cccc(C(=O)N2CCCN(Cc3noc(-c4ccccc4)n3)CC2)c1	-16	-22	-14	-6	-7	-6
COc1ccccc1Nc1cc(C(=O)NCCc2ccccc2)c2ccccc2n1	-8	-9	-11	2	5	6
COc1cc(OC)c(N(C)S(=O)(=O)c2cccc(C(=O)OCC(=O)Nc3ccccc3C(C)=O)c2)cc1Cl	-10	-23	-6	-2	0	-1

Assay outcomes deposited in PubChem BioAssay by Buhrlage Lab, Dana-Farber Cancer Institute and Novartis Institutes for BioMedical Research (Cambridge, Mass).
